From PubChem BioAssay
MITF inh: inhibitors of human MITF | O75030 | AlphaScreen MITF homodimerization, bead proximity signal | inhibition, % at 2.6 µM | 650,000 compounds, 0.91% hits | AID 1259374; in the data active means inhibition above about 50%
TEAD-YAP block: TEAD-YAP interaction inhibition | inhibition, % at 9.12 µM | HEK-TIYL cells, TEAD-Gal4/YAP UAS-luciferase luminescence | 640,000 compounds, 1.4% hits; in the data active means inhibition above about 32%
FBW7 activator: activators of human E3 ligase FBW7. Q969H0. AlphaScreen FBW7–phospho-cyclin E peptide binding, activator screen. normalized activity (activation), % at 26.1 µM. 650,000 compounds, 0.13% hits; in the data active means normalized activity above about 1.9%;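 further: purified mutant Fbw7 with reduced substrate affinity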
GPR151 activ: activates the human receptor GPR151; AID 1508602; activation, % at 11.2 µM; 650,000 compounds, 1% hits; PathHunter beta-arrestin GPR151 cells, luminescence; Q8TDV0; in the data active means activation above about 4.9%
GPR151 confirm: confirmation of human GPR151 activators; shares compounds with GPR151 activ; GPR151 PathHunter beta-arrestin cells, luminescence, 90 min; % of EA-reagent control over plate median; activation, % at 11.2 µM; 6,700 tested, under 10 active; AID 1508609;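 active means mean percent activation across replicates above the confirmation screen cutoff of 4.91%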
GPR119 ag: activates human GPR119 in a GPR151 counter-screen; shares compounds with GPR151 activ; GPR119 PathHunter beta-arrestin cells, luminescence, 90 min; 0 = compound-well median, 100 = enzyme-acceptor control; activation, % at 11.2 µM; 6,700 compounds, 0.3% hits;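 active means mean percent activation in the counterscreen above 29.09%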;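 further: counterscreen on off-target GPR119 to flag nonselective hits from the GPR151 activator screen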
Target sequence (Q8TDV5 whole entry, looked up): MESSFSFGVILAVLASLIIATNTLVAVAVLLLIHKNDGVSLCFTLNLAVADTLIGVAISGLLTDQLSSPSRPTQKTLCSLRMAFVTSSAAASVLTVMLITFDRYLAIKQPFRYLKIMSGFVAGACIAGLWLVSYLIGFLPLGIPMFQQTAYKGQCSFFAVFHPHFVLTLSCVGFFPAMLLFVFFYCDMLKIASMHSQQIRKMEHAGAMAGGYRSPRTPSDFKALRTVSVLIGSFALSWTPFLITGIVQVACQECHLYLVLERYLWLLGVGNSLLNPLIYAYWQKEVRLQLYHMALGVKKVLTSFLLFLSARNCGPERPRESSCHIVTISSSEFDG
A number is an active result; 0 = inactive; - = not tested or not shown. Sampled rows, rich in hits. Any-hit rate of the full collection: about 3.5%.

SMILES	MITF inh	TEAD-YAP block	FBW7 activator	GPR151 activ	GPR151 confirm	GPR119 ag
CCN(c1ccccc1)c1cc(N2CCOCC2)c2nonc2c1[N+](=O)[O-]	0	0	0	0	-	-
CC(=O)Nc1cccc(NC(C)=C(C#N)C#N)c1	0	0	0	5.2	0	0
COc1ccc(/C=N/n2ncnc2SC)cc1OC	0	0	0	0	-	-
CCOC(=O)c1c(C)n(C)c2c1cc(O)c1ccccc12	0	0	0	6.1	0	0
C#CCOC(=O)CCCNc1ccc([N+](=O)[O-])cc1[N+](=O)[O-]	0	0	0	5.6	0	0
COc1cc(Nc2nc(-c3cccc(C(C)=O)c3)nc3c2ncn3C2CCCCC2)cc(OC)c1OC	0	0	0	0	-	-
COc1ccc(C(NC(=O)c2cccnc2C)c2nccn2C)cc1OC (stereo not drawn)	0	0	0	0	-	-
c1csc(-c2nnc(N3CCOCC3)c3ccccc23)c1	0	0	0	5.9	0	0
CC1CC(C)CN(c2nc3c(c(=O)[nH]c(=O)n3C)n2CCCSc2ncccn2)C1 (stereo not drawn)	0	0	0	0	-	-
COc1c2occc2c(OC)c2c(=O)cc(C(F)(F)C(F)(F)F)oc12	0	0	0	5.3	0	0
CCOc1ccc(CNn2c(C)nnc2SCc2ccccc2F)cc1	0	0	0	0	-	-
CCN(CC)C(=O)c1sc(NC(=O)c2ccc(F)cc2)c(C(=O)OC)c1C	0	0	0	5.1	0	0
O=C(CSc1nnc2ncccn12)N1CCN(C(=O)c2ccco2)CC1	0	0	0	0	-	-
COc1ccc(CNC(=O)C2CCN(C(=O)c3ccc(Br)cc3)CC2)cc1	0	0	0	6.4	0	0
COc1ccc(OC)c(/C=C2\C(C)=C(C#N)c3nc(N)c(C#N)c(C)c32)c1	0	0	0	7.2	0	0
Cc1nc(SCC(=O)O)cc(-c2ccccc2)n1	0	0	0	5.0	0	0
Cn1nc(C(=O)NNC(=O)CCNS(=O)(=O)c2cccs2)c2ccccc2c1=O	0	0	0	0	-	-
Cc1nc2c(c(=O)[nH]1)CCN(Cc1ccc3ccccc3n1)C2	0	0	0	0	-	-
COc1ccccc1CCN1C(=O)CCC1CCNCc1ccccc1 (stereo not drawn)	0	0	0	0	-	-
O=Cc1ccccc1OCC(=O)NCCc1ccccc1	0	0	0	0	-	-
Cc1ccc(/C=C2/SC(=Nc3cccc(C)c3)NC2=O)cc1	0	0	0	0	-	-
Brc1ccc(/C=N/n2cnnc2)cc1	0	0	0	0	-	-
CCOc1ccc(-c2ncnn2-c2ccc(Cl)cc2)cc1	0	0	0	0	-	-
COc1cccc(N2CC(NC(=O)N3CCN(c4ccc([N+](=O)[O-])cc4)CC3)CC2=O)c1 (stereo not drawn)	0	0	0	12	0	0
Cc1c(CN2C(=O)c3cccc(N4CCN(C(=O)CC(C)(C)C)CC4)c3C2=O)cnn1C	0	0	0	0	-	-
SMILES	MITF inh	TEAD-YAP block	FBW7 activator	GPR151 activ	GPR151 confirm	GPR119 ag
CC(C)N(C)Cc1nnnn1CC(=O)NC1(c2ccccc2)CC1	0	0	0	8.3	0	0
O=C(O)C1CCCN(c2ncnc3scc(-c4ccccc4)c23)C1 (stereo not drawn)	0	0	0	17.9	0	0
CCN(c1ccccc1)S(=O)(=O)c1ccc(=O)[nH]c1	0	0	0	6.3	0	0
CN(C)CCN(C)Cc1ccc(N(C)C)cc1	0	0	0	0	-	-
CCOc1cc(C=C2C(=O)NC(=O)NC2=O)ccc1OC	0	0	0	0	-	-
COc1ccc(CCN2C(=O)CC(C(=O)Nc3ccc(Cl)cc3)SC2=Nc2ccc(F)cc2)cc1OC (stereo not drawn)	0	0	0	5.4	0	0
CC(=O)Nc1ccc(Nc2nc(-c3ccc(Cl)cc3)cs2)cc1	0	0	0	0	-	-
O=C(NCCc1nnc2n1CCN(Cc1cccc3ccccc13)CC2)C1CCCO1 (stereo not drawn)	0	0	0	0	-	-
C=CCNC(=O)CCN1C(=O)c2ccccc2C1=O	0	0	0	5.6	0	0
NC(=O)c1ccc(-c2cccc(C(=O)NCCc3ccc(O)cc3)n2)cc1	0	0	0	5.4	0	0
CCc1ccccc1NC(=O)C(=O)NCCOC	0	0	0	0	-	-
N#Cc1ccc(OCC(=O)N2C(=O)c3ccccc3S2(=O)=O)cc1	0	0	0	0	-	-
CC(=O)c1ccc(NC(=S)Nc2cc([N+](=O)[O-])ccc2C)cc1	0	0	0	6.3	0	0
C=CCN1C(=O)CS/C1=N\NC(=O)c1ccccc1	0	0	0	17.7	0	0
Cc1cccc2sc(N(Cc3ccccn3)C(=O)CCOc3ccccc3)nc12	0	0	0	5.8	0	0
CCCCOc1ccc(C(=O)N/C(=C\c2ccc(Br)cc2)C(=O)Nc2ccc(Cl)cc2Cl)cc1	0	0	0	0	-	-
CCCCC[C@@](C)(O)/C=C/[C@@H]1C(C/C=C\CCCC(=O)O)[C@@H](O)C[C@H]1O (stereo partly drawn)	0	-	-	7.1	0	0
COC(=O)C(CCSC)NC(=O)c1ccc(Cl)cc1Cl (stereo not drawn)	0	0	0	9.7	0	0
COc1ccc(CCNc2nc(Nc3ccc(-n4ccnc4)cc3)nc3c2ncn3C2CCCCC2)cc1	0	0	0	6.1	0	0
CCCN1C(=O)C(O)(CC(=O)c2ccccc2O)c2ccccc21 (stereo not drawn)	0	0	0	11	0	0
COc1cc(NC(=O)c2ccccc2Cl)ccc1NC(=O)C(C)C	0	0	0	10	0	0
COc1cc2[nH]c(=S)nc(NCCCN3CCCC3)c2cc1OC	0	0	0	0	-	-
CCC[C@@H]1NC(=O)[C@@H]2C[C@H](NCc3cc(C)ccc3F)CN2C1=O	0	0	0	9.4	0	0
CCC(CC)C(=O)O/N=C(\N)Cc1ccc(OC)cc1	0	0	0	9.3	0	0
Cc1nnc(N/N=C/c2ccccc2)[nH]c1=O	0	0	0	0	-	-
SMILES	MITF inh	TEAD-YAP block	FBW7 activator	GPR151 activ	GPR151 confirm	GPR119 ag
CCOc1ccc(C(=O)Oc2cc(N)n(S(=O)(=O)c3ccc(Cl)cc3)n2)cc1	0	0	0	0	-	-
O=C(NC1CCN(Cc2ccccc2)CC1)c1csc(Br)n1	0	0	0	0	-	-
CCCCCCCCCCCCC/C=C/[C@@H](O)[C@H](COP(=O)(O)O)NC(=O)CCCCCCC	0	-	-	5.2	0	0
Cc1ccccc1CNC(=O)C(=O)NCc1ccc2c(c1)OCO2	0	0	0	5.4	0	0
CCOc1cc(C(=O)O)cc(I)c1OCc1ccccc1	0	0	0	9.2	0	0
CN(c1ccccc1)S(=O)(=O)c1ccc(C(=O)Nc2ccc(-c3nc4ccccc4[nH]3)cc2)cc1	0	0	0	0	-	-
Cc1ccc(C(=O)C2CCN(CC(=O)Nc3ccc(F)cc3)CC2)cc1	0	0	0	0	-	-
